{"source": "the supplement of paper PMC8728848", "binders": {"B1": {"name": "AntigenI/IIC123 (Streptococcus mutans), C9E3B4 (protein)", "chain": "MASMTGGQQMGRIHFHYFKLAVQPQVNKEIRNNNDINIDRTLVAKQSVVKFQLKTADLPAGRDETTSFVLVDPLPSGYQFNPEATKAASPGFDVTYDNATNTVTFKATAATLATFNADLTKSVATIYPTVVGQVLNDGATYKNNFTLTVNDAYGIKSNVVRVTTPGKPNDPDNPNNNYIKPTKVNKNENGVVIDGKTVLAGSTNYYELTWDLDQYKNDRSSADTIQKGFYYVDDYPEEALELRQDLVKITDANGNEVTGVSVDNYTNLEAAPQEIRDVLSKAGIRPKGAFQIFRADNPREFYDTYVKTGIDLKIVSPMVVKKQMGQTGGSYENQAYQIDFGNGYASNIIINNVPKINPKKDVTLTLDPADTNNVDGQTIPLNTVFNYRLIGGIIPADHSEELFEYNFYDDYDQTGDHYTGQYKVFAKVDITFKDGSIIKSGAELTQYTTAEVDTAKGAITIKFKEAFLRSVSIDSAFQAESYIQMKRIAVGTFENTYINTVNGVTYSSLEHHHHHH"}}, "assay_in_all_cases": "glycan array binding signal (z-score within array); higher = stronger binding", "settings_in_all_cases": "glycan notation: IUPAC condensed, linker removed", "key": {"[1]": {"molecular_target": "Gal(b1-4)GlcNAc(b1-3)Gal(b1-4)GlcNAc(b1-3)Gal(b1-4)GlcNAc(b1-2)[Gal(b1-4)GlcNAc(b1-3)Gal(b1-4)GlcNAc(b1-3)Gal(b1-4)GlcNAc(b1-6)]Man(a1-6)[Gal(b1-4)GlcNAc(b1-3)Gal(b1-4)GlcNAc(b1-3)Gal(b1-4)GlcNAc(b1-2)Man(a1-3)]Man(b1-4)GlcNAc(b1-4)[Fuc(a1-6)]GlcNAc", "method_in_brief": "(§1)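 From the Consortium for Functional Glycomics database, 3228 arrays were curated, keeping only those whose protein sequence was available. Binding is given as a within-array Z-score averaged across arrays sharing a protein sequence and across linkers. Negative Z-scores can be read as non-binding.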"}, "[2]": {"molecular_target": "Gal(b1-4)GlcNAc(b1-3)Gal(b1-4)GlcNAc(b1-3)Gal(b1-4)GlcNAc(b1-3)Gal(b1-4)GlcNAc(b1-2)[Gal(b1-4)GlcNAc(b1-3)Gal(b1-4)GlcNAc(b1-3)Gal(b1-4)GlcNAc(b1-3)Gal(b1-4)GlcNAc(b1-6)]Man(a1-6)[Gal(b1-4)GlcNAc(b1-3)Gal(b1-4)GlcNAc(b1-3)Gal(b1-4)GlcNAc(b1-3)Gal(b1-4)GlcNAc(b1-2)Man(a1-3)]Man(b1-4)GlcNAc(b1-4)[Fuc(a1-6)]GlcNAc", "method_in_brief": "as §1"}, "[3]": {"molecular_target": "Gal(b1-4)GlcNAc(b1-3)Gal(b1-4)GlcNAc(b1-3)Gal(b1-4)GlcNAc(b1-3)Gal(b1-4)GlcNAc(b1-3)Gal(b1-4)GlcNAc(b1-2)[Gal(b1-4)GlcNAc(b1-3)Gal(b1-4)GlcNAc(b1-3)Gal(b1-4)GlcNAc(b1-3)Gal(b1-4)GlcNAc(b1-3)Gal(b1-4)GlcNAc(b1-6)]Man(a1-6)[Gal(b1-4)GlcNAc(b1-3)Gal(b1-4)GlcNAc(b1-3)Gal(b1-4)GlcNAc(b1-3)Gal(b1-4)GlcNAc(b1-3)Gal(b1-4)GlcNAc(b1-2)Man(a1-3)]Man(b1-4)GlcNAc(b1-4)[Fuc(a1-6)]GlcNAc", "method_in_brief": "as §1"}, "[4]": {"molecular_target": "Gal3S(b1-4)Glc", "method_in_brief": "as §1"}, "[5]": {"molecular_target": "Gal3S(b1-4)[Fuc(a1-3)]Glc6S", "method_in_brief": "as §1"}, "[6]": {"molecular_target": "Gal6S(b1-4)Glc", "method_in_brief": "as §1"}, "[7]": {"molecular_target": "GalNAc3S(b1-4)GlcNAc", "method_in_brief": "as §1"}, "[8]": {"molecular_target": "GlcNAc(b1-3)Gal(b1-4)GlcNAc(b1-2)Man(a1-3)[GlcNAc(b1-3)Gal(b1-4)GlcNAc(b1-2)Man(a1-6)]Man(b1-4)GlcNAc(b1-4)GlcNAc", "method_in_brief": "as §1"}, "[9]": {"molecular_target": "GlcNAc(b1-3)GalNAc", "method_in_brief": "as §1"}, "[10]": {"molecular_target": "Man(a1-3)[Man(a1-6)]Man(b1-4)GlcNAc(b1-4)[Fuc(a1-6)]GlcNAc", "method_in_brief": "as §1"}, "[11]": {"molecular_target": "Neu5Ac(a2-3)Gal(b1-3)GlcNAc(b1-2)Man(a1-3)[GlcNAc(b1-4)][Neu5Ac(a2-3)Gal(b1-3)GlcNAc(b1-2)Man(a1-6)]Man(b1-4)GlcNAc(b1-4)GlcNAc", "method_in_brief": "as §1"}, "[12]": {"molecular_target": "Neu5Ac(a2-3)Gal(b1-3)GlcNAc(b1-4)Gal(b1-4)Glc", "method_in_brief": "as §1"}, "[13]": {"molecular_target": "Neu5Ac(a2-3)Gal(b1-4)GlcNAc(b1-2)Man(a1-3)[Neu5Ac(a2-6)Gal(b1-4)GlcNAc(b1-2)Man(a1-6)]Man(b1-4)GlcNAc(b1-4)GlcNAc", "method_in_brief": "as §1"}, "[14]": {"molecular_target": "Neu5Ac(a2-3)Gal(b1-4)GlcNAc(b1-2)[Neu5Ac(a2-3)Gal(b1-4)GlcNAc(b1-6)]Man(a1-6)[Neu5Ac(a2-3)Gal(b1-4)GlcNAc(b1-2)Man(a1-3)][GlcNAc(b1-4)]Man(b1-4)GlcNAc(b1-4)GlcNAc", "method_in_brief": "as §1"}, "[15]": {"molecular_target": "Neu5Ac(a2-3)Gal(b1-4)GlcNAc(b1-3)Gal(b1-4)GlcNAc(b1-3)Gal(b1-4)GlcNAc", "method_in_brief": "as §1"}, "[16]": {"molecular_target": "Neu5Ac(a2-3)Gal(b1-4)[Fuc(a1-3)]GlcNAc(b1-2)Man", "method_in_brief": "as §1"}, "[17]": {"molecular_target": "Neu5Ac(a2-3)GalNAc(b1-4)GlcNAc", "method_in_brief": "as §1"}, "[18]": {"molecular_target": "Neu5Ac(a2-6)Gal", "method_in_brief": "as §1"}, "[19]": {"molecular_target": "Neu5Ac(a2-6)Gal(b1-4)GlcNAc(b1-2)Man(a1-3)[GlcNAc(b1-4)][Neu5Ac(a2-6)Gal(b1-4)GlcNAc(b1-2)Man(a1-6)]Man(b1-4)GlcNAc(b1-4)GlcNAc", "method_in_brief": "as §1"}, "[20]": {"molecular_target": "Neu5Ac9Ac(a2-6)Gal(b1-4)GlcNAc", "method_in_brief": "as §1"}, "[21]": {"molecular_target": "Neu5Gc(a2-3)Gal(b1-4)GlcNAc", "method_in_brief": "as §1"}, "[22]": {"molecular_target": "Neu5Gc(a2-6)GalNAc", "method_in_brief": "as §1"}, "[23]": {"molecular_target": "Neu5Gc(a2-8)Neu5Gc(a2-6)Gal(b1-4)GlcNAc", "method_in_brief": "as §1"}, "[24]": {"molecular_target": "Neu5Gc(b2-6)Gal(b1-4)GlcNAc", "method_in_brief": "as §1"}}, "note": "This excerpt belongs to a sample that is enriched for the strongest signals."}
{"binder": "B1", "values": [{"measurement": "glycan array binding signal (z-score)", "setting": "[1]", "value": 3.08}, {"measurement": "glycan array binding signal (z-score)", "setting": "[2]", "value": 2.31}, {"measurement": "glycan array binding signal (z-score)", "setting": "[3]", "value": 4.43}, {"measurement": "glycan array binding signal (z-score)", "setting": "[4]", "value": -0.499}, {"measurement": "glycan array binding signal (z-score)", "setting": "[5]", "value": 2.84}, {"measurement": "glycan array binding signal (z-score)", "setting": "[6]", "value": -0.033}, {"measurement": "glycan array binding signal (z-score)", "setting": "[7]", "value": -1.45}, {"measurement": "glycan array binding signal (z-score)", "setting": "[8]", "value": 0.67}, {"measurement": "glycan array binding signal (z-score)", "setting": "[9]", "value": -0.207}, {"measurement": "glycan array binding signal (z-score)", "setting": "[10]", "value": -0.768}, {"measurement": "glycan array binding signal (z-score)", "setting": "[11]", "value": 0.141}, {"measurement": "glycan array binding signal (z-score)", "setting": "[12]", "value": -0.775}, {"measurement": "glycan array binding signal (z-score)", "setting": "[13]", "value": -0.814}, {"measurement": "glycan array binding signal (z-score)", "setting": "[14]", "value": -1.1}, {"measurement": "glycan array binding signal (z-score)", "setting": "[15]", "value": -0.469}, {"measurement": "glycan array binding signal (z-score)", "setting": "[16]", "value": -0.89}, {"measurement": "glycan array binding signal (z-score)", "setting": "[17]", "value": 0.443}, {"measurement": "glycan array binding signal (z-score)", "setting": "[18]", "value": 4.55}, {"measurement": "glycan array binding signal (z-score)", "setting": "[19]", "value": -0.868}, {"measurement": "glycan array binding signal (z-score)", "setting": "[20]", "value": -1.27}, {"measurement": "glycan array binding signal (z-score)", "setting": "[21]", "value": -1.14}, {"measurement": "glycan array binding signal (z-score)", "setting": "[22]", "value": -0.987}, {"measurement": "glycan array binding signal (z-score)", "setting": "[23]", "value": -0.326}, {"measurement": "glycan array binding signal (z-score)", "setting": "[24]", "value": -0.257}]}
